Screens: PubChem, Broad Institute
NSD2 block: blocks human NSD2 histone methyltransferase activity; 44,000 tested, 0.07% active; NSD2-SET H3K36me1 DELFIA fluorescence, biochemical; O96028; inhibition, % at 12.5 µM; in the data active = inhibition above about 54%, passing the limit was not always enough;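 also: inhibitors reduce the monomethyl H3K36 fluorescence signal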
Target sequence (O96028 whole entry, looked up): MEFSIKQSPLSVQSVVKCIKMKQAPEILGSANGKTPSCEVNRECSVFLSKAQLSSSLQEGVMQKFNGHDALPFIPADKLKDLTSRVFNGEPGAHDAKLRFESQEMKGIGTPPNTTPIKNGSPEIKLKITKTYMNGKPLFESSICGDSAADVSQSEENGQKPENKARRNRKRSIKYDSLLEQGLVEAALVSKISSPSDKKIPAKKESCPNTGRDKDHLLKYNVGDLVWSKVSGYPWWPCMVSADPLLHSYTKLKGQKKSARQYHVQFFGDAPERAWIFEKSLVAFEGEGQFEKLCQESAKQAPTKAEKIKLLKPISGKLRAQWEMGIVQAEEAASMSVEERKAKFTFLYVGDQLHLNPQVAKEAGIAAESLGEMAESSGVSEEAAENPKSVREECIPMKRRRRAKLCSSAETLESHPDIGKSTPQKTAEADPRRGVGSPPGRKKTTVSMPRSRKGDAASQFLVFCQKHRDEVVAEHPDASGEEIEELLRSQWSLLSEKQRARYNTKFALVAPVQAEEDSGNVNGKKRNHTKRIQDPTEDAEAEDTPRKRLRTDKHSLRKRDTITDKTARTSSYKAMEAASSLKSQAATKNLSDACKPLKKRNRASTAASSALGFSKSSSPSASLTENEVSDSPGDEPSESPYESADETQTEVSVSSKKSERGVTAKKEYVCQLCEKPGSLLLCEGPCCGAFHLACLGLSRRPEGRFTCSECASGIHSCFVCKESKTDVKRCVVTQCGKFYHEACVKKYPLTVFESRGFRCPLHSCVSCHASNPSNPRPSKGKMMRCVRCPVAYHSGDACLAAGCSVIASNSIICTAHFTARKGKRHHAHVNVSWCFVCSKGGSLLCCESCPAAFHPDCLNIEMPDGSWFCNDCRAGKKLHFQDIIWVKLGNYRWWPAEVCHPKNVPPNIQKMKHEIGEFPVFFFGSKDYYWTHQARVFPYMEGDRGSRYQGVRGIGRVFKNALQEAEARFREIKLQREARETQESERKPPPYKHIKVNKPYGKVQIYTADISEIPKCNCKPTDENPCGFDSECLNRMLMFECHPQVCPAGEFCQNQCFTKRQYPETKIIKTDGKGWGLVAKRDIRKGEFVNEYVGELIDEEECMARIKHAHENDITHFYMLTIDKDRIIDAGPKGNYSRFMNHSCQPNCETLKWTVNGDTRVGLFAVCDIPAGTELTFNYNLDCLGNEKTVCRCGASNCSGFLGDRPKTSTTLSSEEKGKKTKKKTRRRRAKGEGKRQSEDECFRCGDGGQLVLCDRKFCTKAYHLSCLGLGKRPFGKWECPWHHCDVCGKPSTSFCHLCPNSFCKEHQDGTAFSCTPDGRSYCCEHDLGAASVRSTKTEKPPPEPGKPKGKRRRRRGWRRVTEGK
* = called active by the depositor. Many of the other results were omitted from the sample, so hits are more common in it than they were.

SMILES	NSD2 block
C[C@@H]1CN([C@H](C)CO)C(=O)Cc2cc(NC(=O)CCC(F)(F)F)ccc2O[C@@H]1CN(C)Cc1ccc(Cl)c(Cl)c1	-7
COc1ccc(NC(=O)Nc2ccc3c(c2)CC(=O)N([C@@H](C)CO)C[C@@H](C)[C@@H](CN(C)S(=O)(=O)c2ccc(F)cc2)O3)cc1	4
C[C@@H]1CN([C@H](C)CO)C(=O)c2cc(C3=CCCCC3)cnc2O[C@H]1CN(C)C(=O)c1cccc(F)c1	-4
C[C@@H]1CN([C@H](C)CO)S(=O)(=O)c2ccc(C#CC(C)(C)O)cc2O[C@H]1CN(C)Cc1ccc(-c2ccccc2)cc1	4
C[C@@H]1CN([C@@H](C)CO)C(=O)c2cc(NC(=O)Nc3ccc4c(c3)OCO4)ccc2O[C@@H](C)CCCCO[C@@H]1CN(C)Cc1ccc(C(=O)O)cc1	19
O=C(Nc1ccc2c(c1)[C@@H]1C[C@@H](CC(=O)N3CCCCC3)O[C@@H](CO)[C@@H]1O2)C1CCC1	2
Oc1ccc2c(c1O)OCC1c3cc4c(cc3OC21)OCO4 (centres undefined)	4
C/C=C1\[C@H]2C=C(C)C[C@]1(N)c1ccc(=O)[nH]c1C2	-5
CCCC#Cc1ccc2c(c1)O[C@@H](CN(C)S(C)(=O)=O)[C@@H](C)CN([C@H](C)CO)S2(=O)=O	9
COc1ccc2c(c1)O[C@H]1c3ccc(O)cc3OC[C@@H]21	2
COc1cc(O[C@@H]2O[C@H](CO)[C@@H](O)[C@H](O)[C@H]2O)cc(OC)c1OC	-1
Cc1ccc(S[C@]2(C(=O)NCc3ccccc3)CC(=O)N(C3CCCCC3)[C@@H]2c2ccc(CO)cc2I)cc1	18
Cc1noc(C)c1NC(=O)Nc1ccc2c(c1)CC(=O)N([C@H](C)CO)C[C@@H](C)[C@@H](CN(C)C(=O)Nc1cccc3ccccc13)O2	1
C[C@H]1CN([C@@H](C)CO)C(=O)Cc2cc(NC(=O)Cc3ccccc3)ccc2O[C@H]1CN(C)C(=O)NC1CCCCC1	2
CC(C)NC(=O)N(C)C[C@@H]1Oc2c(NS(=O)(=O)c3ccccc3)cccc2C(=O)N([C@H](C)CO)C[C@H]1C	0
CC(=O)c1c(O)cc(O[C@@H]2O[C@H](CO)[C@@H](O)[C@H](O)[C@H]2O)cc1O	35
COC(=O)[C@@H](O)[C@H]1[C@@]2(C)C[C@]3(O)C4[C@@H](O[C@]56CC(=O)O[C@@H](c7ccoc7)[C@@]5(C)CCC([C@]46O)[C@]13C)[C@H]2O (some centres undefined)	76*
Cc1noc(C)c1S(=O)(=O)Nc1ccc2c(c1)CC(=O)N([C@@H](C)CO)C[C@H](C)[C@@H](CN(C)C(=O)Nc1ccc(F)cc1)O2	-1
C[C@@H]1CN([C@@H](C)CO)C(=O)c2cccc(NS(C)(=O)=O)c2O[C@@H]1CN(C)C	4
COc1ccc(C#Cc2ccc3c(c2)O[C@@H](CN(C)C(C)=O)[C@H](C)CN([C@H](C)CO)S3(=O)=O)cc1	8
C[C@@H]1CN([C@@H](C)CO)C(=O)Cc2cc(N(C)C)ccc2O[C@H]1CN(C)S(=O)(=O)c1ccccc1	-6
CC(C)CC#Cc1ccc2c(c1)O[C@H](CN(C)Cc1cccc(F)c1)[C@H](C)CN([C@H](C)CO)S2(=O)=O	-6
CC12CC(c3ccoc3)OC(=O)C1CCC1(C)C2C2OC(=O)C1(O)C1OC21 (centres undefined)	2
CC1(C)COC(CCC/C=N/NC(=O)c2cccc(C(=O)NO)c2)OC1	2
COCC#Cc1cnc2c(c1)C(=O)N([C@@H](C)CO)C[C@@H](C)[C@H](CN(C)Cc1ccc(F)cc1)O2	2
SMILES	NSD2 block
CN(CC(=O)O)c1ncc(-c2nnnn2-c2ccccc2)c(-c2ccccc2Cl)n1	3
C[C@H](CO)N1C[C@H](C)[C@@H](CN(C)Cc2ccc(C(F)(F)F)cc2)Oc2ccc(NS(C)(=O)=O)cc2CC1=O	11
C[C@@H]1CN([C@H](C)CO)C(=O)c2cc(N(C)C)ccc2O[C@@H](C)CCCCO[C@@H]1CN(C)C(=O)NC1CCCCC1	6
C[C@@H]1CN([C@H](C)CO)C(=O)c2cc(-c3cncnc3)cnc2O[C@@H]1CN(C)C(=O)CN1CCOCC1	-64
C[C@@H]1CN([C@@H](C)CO)C(=O)c2cc(C#CC3CC3)cnc2O[C@H]1CN(C)C(=O)c1ccccc1	2
COc1ccc(S(=O)(=O)N(C)C[C@@H]2Oc3c(NC(=O)C4CCCCC4)cccc3C(=O)N([C@@H](C)CO)C[C@H]2C)cc1	-2
CC1(C)CC[C@]2(C(=O)O[C@@H]3O[C@H](CO)[C@@H](O)[C@H](O)[C@H]3O)CC[C@]3(C)C(=CCC4[C@@]5(C)C[C@@H](O)[C@H](O)[C@@](C)(CO)C5[C@H](O)C[C@]43C)C2[C@@H]1O (some centres undefined)	62*
C[C@@H]1CN([C@@H](C)CO)C(=O)c2cc(C#Cc3cccc(F)c3)cnc2O[C@@H]1CN(C)C(=O)c1ccccc1F	-3
